# Laboratory results from paper PMC7862700, “An all-to-all approach to the identification of sequence-specific readers for epigenetic DNA modifications on cytosine”.
# Key:
# Assay in all cases: DAPPL (digital affinity profiling via proximity ligation, sequencing); 10 mM Tris-HCl pH 7.5, 50 mM NaCl, 1 mM DTT, 4% glycerol, room temperature, 30 min; GST-TFs on glutathione beads, 16-mer random dsDNA library, 0.1% formaldehyde crosslink after washing; high values mean tight binding
# FLI1 = biological target: T1, FLI1 (Homo sapiens, UniProt Q01543 1-452); conditions: protein: recombinant; tags: N-terminal GST; dsDNA, one strand shown
# T1 sequence: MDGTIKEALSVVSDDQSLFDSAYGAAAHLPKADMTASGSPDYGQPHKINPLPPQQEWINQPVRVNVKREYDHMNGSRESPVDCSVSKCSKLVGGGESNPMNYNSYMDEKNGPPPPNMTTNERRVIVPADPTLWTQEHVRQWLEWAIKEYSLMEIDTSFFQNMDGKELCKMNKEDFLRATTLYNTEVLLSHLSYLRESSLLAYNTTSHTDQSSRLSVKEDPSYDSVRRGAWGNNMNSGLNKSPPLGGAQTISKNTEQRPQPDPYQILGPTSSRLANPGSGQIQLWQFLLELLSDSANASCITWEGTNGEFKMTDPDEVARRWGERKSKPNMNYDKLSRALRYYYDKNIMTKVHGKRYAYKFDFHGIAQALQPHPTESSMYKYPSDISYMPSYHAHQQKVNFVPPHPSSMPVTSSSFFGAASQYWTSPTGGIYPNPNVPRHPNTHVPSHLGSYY
# Summary of the method: (§1)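 Human transcription factors carrying a GST fusion were produced in yeast, bound to glutathione beads, tagged with DNA barcodes and pooled together with a tag-only sample. Each pool was held with 200 nmole of a random double-stranded 16-mer DNA library in Tris/NaCl/DTT/glycerol buffer for 30 min at room temperature, then washed, crosslinked in 0.1% formaldehyde, proximity-ligated with BsaI/T4 ligase (1 h, 37 °C), PCR-amplified and sequenced on an Illumina NextSeq500. Binding signal is the read frequency of each hexamer for a given factor divided by its frequency in the tag-only sample.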
# ELK1 = biological target: T2, ELK1 (Homo sapiens, UniProt P19419 1-428); conditions: protein: recombinant; tags: N-terminal GST; dsDNA, one strand shown
# T2 sequence: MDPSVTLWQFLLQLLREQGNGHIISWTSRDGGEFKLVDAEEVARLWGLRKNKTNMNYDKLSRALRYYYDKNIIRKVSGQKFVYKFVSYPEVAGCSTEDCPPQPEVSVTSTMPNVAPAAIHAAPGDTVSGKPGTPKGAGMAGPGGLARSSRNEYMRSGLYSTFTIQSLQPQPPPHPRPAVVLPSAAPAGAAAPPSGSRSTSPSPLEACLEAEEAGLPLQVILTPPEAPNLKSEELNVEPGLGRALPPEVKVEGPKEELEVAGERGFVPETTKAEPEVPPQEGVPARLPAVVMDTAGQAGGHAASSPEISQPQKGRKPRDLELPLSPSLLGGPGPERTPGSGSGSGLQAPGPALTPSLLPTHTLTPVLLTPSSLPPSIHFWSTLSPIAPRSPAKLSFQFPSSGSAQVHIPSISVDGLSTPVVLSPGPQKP
# Summary of the method: as §1
# GABPA = biological target: T3, GABPA (Homo sapiens, UniProt Q06546 1-454); conditions: protein: recombinant; tags: N-terminal GST; dsDNA, one strand shown
# T3 sequence: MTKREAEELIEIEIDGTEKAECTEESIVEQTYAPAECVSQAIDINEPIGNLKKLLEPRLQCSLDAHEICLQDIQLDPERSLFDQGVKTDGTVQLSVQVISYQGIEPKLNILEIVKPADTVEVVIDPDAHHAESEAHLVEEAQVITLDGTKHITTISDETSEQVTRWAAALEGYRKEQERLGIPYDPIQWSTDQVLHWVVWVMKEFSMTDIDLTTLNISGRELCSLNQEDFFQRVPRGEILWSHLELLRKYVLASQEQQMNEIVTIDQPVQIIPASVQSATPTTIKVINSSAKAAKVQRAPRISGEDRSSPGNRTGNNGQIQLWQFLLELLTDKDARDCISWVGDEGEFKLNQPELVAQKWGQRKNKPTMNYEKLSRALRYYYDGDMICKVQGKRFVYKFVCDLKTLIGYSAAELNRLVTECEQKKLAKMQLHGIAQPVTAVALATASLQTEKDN
# Summary of the method: as §1
# ERG = biological target: T4, ERG (Homo sapiens, UniProt P11308 1-479); conditions: protein: recombinant; tags: N-terminal GST; dsDNA, one strand shown
# T4 sequence: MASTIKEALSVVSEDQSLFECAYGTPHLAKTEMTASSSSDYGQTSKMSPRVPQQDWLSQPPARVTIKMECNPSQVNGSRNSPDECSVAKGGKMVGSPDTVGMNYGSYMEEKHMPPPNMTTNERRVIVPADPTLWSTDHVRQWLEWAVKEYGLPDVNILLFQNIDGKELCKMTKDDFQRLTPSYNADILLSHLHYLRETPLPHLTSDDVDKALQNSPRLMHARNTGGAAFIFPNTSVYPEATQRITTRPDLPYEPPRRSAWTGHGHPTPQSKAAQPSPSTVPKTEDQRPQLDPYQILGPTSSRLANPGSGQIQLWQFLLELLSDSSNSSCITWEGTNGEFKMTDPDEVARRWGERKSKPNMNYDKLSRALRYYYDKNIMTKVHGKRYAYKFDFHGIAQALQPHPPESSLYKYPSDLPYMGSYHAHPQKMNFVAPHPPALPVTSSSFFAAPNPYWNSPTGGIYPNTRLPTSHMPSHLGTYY
# Summary of the method: as §1
# ELF1 = ELF1 (Homo sapiens, UniProt P32519 1-619); conditions: protein: recombinant; tags: N-terminal GST; dsDNA, one strand shown
# Summary of the method: as §1
# EHF = biological target: T5, EHF (Homo sapiens, UniProt Q9NZC4 1-300); conditions: protein: recombinant; tags: N-terminal GST; dsDNA, one strand shown
# T5 sequence: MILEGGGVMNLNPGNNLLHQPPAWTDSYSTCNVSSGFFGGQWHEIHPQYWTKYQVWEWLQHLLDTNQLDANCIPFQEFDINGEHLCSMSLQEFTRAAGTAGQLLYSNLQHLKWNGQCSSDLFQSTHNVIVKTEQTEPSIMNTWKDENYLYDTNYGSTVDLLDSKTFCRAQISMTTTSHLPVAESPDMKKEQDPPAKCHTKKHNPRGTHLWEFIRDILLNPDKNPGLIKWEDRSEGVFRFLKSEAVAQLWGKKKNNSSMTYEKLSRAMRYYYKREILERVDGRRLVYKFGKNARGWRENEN
# Summary of the method: as §1
# SPI1 = SPI1 (Homo sapiens, UniProt P17947 1-270); conditions: protein: recombinant; tags: N-terminal GST; dsDNA, one strand shown
# Summary of the method: as §1
# SPIB = SPIB (Homo sapiens, UniProt Q01892 1-262); conditions: protein: recombinant; tags: N-terminal GST; dsDNA, one strand shown
# Summary of the method: as §1
# ELK3 = biological target: T6, ELK3 (Homo sapiens, UniProt P41970 1-407); conditions: protein: recombinant; tags: N-terminal GST; dsDNA, one strand shown
# T6 sequence: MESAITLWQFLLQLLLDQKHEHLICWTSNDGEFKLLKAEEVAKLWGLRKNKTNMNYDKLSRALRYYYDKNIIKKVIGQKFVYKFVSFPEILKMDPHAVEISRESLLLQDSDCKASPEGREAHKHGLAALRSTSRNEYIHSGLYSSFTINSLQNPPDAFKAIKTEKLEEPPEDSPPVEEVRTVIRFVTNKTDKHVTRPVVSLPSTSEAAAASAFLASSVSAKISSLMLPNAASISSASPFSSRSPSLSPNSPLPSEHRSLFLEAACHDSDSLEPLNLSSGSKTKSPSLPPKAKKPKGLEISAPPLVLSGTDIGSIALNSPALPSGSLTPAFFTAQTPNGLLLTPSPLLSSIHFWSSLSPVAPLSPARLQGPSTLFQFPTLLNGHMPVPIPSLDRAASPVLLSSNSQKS
# Summary of the method: as §1
# FEV = biological target: T7, FEV (Homo sapiens, UniProt Q99581 1-238); conditions: protein: recombinant; tags: N-terminal GST; dsDNA, one strand shown
# T7 sequence: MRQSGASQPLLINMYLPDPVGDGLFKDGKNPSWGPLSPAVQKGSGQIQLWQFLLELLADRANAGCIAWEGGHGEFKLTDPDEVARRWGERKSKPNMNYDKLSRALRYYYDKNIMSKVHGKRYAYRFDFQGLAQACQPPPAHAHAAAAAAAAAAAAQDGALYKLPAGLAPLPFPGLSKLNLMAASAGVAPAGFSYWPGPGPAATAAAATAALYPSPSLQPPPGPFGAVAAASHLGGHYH
# Summary of the method: as §1
# ETV5 = ETV5 (Homo sapiens, UniProt P41161 1-510); conditions: protein: recombinant; tags: N-terminal GST; dsDNA, one strand shown
# Summary of the method: as §1
# HSF1 = HSF1 (Homo sapiens, UniProt Q00613 1-529); conditions: protein: recombinant; tags: N-terminal GST; chain copies: 3; dsDNA, one strand shown
# Summary of the method: as §1
# SPIC = biological target: T8, SPIC (Homo sapiens, UniProt Q8N5J4 1-248); conditions: protein: recombinant; tags: N-terminal GST; dsDNA, one strand shown
# T8 sequence: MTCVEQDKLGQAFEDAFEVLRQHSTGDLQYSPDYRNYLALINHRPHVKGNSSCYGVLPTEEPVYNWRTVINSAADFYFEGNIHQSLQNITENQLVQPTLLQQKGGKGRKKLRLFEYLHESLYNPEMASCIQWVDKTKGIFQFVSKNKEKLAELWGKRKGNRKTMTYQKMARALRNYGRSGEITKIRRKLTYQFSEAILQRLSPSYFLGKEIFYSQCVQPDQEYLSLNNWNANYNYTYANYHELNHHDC
# Summary of the method: as §1
# ELF4 = ELF4 (Homo sapiens, UniProt Q99607 1-663); conditions: protein: recombinant; tags: N-terminal GST; dsDNA, one strand shown
# Summary of the method: as §1
# ELK4 = biological target: T9, ELK4 (Homo sapiens, UniProt P28324-2 1-405); conditions: protein: recombinant; tags: N-terminal GST; dsDNA, one strand shown
# T9 sequence: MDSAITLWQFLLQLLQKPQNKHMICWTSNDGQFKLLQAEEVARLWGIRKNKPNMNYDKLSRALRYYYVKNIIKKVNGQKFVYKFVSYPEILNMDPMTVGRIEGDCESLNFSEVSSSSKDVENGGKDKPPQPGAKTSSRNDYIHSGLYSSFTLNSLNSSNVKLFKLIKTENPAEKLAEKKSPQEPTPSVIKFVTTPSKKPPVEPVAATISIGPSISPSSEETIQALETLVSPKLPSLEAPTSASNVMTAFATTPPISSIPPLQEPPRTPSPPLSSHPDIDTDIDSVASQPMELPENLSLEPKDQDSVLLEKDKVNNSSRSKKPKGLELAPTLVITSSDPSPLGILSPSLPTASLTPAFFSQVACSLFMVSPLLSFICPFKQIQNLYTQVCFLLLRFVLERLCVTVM
# Summary of the method: as §1
# ETV2 = biological target: T10, ETV2 (Homo sapiens, UniProt O00321 1-342); conditions: protein: recombinant; tags: N-terminal GST; dsDNA, one strand shown
# T10 sequence: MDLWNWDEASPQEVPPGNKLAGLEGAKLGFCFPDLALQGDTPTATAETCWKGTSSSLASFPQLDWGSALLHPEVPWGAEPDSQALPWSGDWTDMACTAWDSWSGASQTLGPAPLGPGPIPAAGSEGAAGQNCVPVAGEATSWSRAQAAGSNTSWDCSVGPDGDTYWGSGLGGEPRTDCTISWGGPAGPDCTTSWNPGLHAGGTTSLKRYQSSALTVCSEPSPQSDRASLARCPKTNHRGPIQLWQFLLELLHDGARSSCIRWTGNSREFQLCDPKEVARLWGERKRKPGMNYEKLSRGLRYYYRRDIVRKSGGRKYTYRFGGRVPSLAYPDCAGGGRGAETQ
# Summary of the method: as §1
# ELF3 = biological target: T11, ELF3 (Homo sapiens, UniProt P78545 1-371); conditions: protein: recombinant; tags: N-terminal GST; dsDNA, one strand shown
# T11 sequence: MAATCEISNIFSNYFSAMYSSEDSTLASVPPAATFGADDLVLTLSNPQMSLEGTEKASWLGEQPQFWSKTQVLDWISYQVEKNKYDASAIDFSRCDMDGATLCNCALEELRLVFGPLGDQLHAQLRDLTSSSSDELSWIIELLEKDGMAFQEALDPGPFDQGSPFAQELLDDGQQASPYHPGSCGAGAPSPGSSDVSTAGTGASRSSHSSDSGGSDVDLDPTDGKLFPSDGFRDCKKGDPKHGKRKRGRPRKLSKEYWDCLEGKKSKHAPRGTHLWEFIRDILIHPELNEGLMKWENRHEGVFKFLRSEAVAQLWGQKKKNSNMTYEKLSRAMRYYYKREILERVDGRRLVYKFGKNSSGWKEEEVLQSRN
# Summary of the method: as §1
# CRX = CRX (Homo sapiens, UniProt O43186 1-299); conditions: protein: recombinant; tags: N-terminal GST; dsDNA, one strand shown
# Summary of the method: as §1
# ETV1 = ETV1 (Homo sapiens, UniProt P50549 1-477); conditions: protein: recombinant; tags: N-terminal GST; dsDNA, one strand shown
# Summary of the method: as §1
# Sequence of ELF4 (Q99607 whole entry): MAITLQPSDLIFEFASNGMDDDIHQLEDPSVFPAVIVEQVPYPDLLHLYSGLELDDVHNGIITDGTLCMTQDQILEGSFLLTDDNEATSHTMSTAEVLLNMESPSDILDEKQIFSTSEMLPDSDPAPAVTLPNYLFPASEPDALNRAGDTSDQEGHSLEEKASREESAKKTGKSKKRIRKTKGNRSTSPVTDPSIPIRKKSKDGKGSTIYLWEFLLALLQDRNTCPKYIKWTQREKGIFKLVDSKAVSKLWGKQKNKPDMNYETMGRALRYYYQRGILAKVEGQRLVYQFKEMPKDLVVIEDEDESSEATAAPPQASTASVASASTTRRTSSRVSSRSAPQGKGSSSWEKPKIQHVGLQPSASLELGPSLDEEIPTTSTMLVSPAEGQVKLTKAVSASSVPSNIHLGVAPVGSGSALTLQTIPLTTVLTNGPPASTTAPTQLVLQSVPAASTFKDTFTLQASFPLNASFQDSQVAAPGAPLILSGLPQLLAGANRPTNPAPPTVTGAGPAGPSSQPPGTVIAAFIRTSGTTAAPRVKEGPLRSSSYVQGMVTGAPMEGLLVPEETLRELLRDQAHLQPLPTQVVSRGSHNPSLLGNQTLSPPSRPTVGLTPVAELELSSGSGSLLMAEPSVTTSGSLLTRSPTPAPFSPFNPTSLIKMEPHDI
# Sequence of SPIB (Q01892 whole entry): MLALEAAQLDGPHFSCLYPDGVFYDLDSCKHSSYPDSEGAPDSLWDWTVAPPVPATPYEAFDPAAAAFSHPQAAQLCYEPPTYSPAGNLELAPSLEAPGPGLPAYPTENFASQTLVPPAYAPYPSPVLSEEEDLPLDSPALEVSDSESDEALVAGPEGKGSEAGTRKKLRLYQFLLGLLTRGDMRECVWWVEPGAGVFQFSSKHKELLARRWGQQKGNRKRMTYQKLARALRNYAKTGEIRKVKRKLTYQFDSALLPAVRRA
# Sequence of ETV5 (P41161 whole entry): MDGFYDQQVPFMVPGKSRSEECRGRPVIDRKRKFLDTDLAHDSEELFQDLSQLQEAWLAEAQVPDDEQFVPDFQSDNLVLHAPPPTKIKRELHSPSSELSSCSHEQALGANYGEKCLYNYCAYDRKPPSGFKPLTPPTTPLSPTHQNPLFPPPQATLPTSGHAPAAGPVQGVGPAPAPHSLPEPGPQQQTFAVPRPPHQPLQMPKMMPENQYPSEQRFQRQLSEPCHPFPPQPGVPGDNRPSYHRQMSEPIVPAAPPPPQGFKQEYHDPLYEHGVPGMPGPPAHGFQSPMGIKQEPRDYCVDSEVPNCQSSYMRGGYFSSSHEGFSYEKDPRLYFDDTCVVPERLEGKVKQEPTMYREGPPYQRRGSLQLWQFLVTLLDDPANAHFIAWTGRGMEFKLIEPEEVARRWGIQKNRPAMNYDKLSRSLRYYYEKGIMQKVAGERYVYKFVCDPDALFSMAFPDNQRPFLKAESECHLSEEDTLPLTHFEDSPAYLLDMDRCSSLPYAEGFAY
# Sequence of HSF1 (Q00613 whole entry): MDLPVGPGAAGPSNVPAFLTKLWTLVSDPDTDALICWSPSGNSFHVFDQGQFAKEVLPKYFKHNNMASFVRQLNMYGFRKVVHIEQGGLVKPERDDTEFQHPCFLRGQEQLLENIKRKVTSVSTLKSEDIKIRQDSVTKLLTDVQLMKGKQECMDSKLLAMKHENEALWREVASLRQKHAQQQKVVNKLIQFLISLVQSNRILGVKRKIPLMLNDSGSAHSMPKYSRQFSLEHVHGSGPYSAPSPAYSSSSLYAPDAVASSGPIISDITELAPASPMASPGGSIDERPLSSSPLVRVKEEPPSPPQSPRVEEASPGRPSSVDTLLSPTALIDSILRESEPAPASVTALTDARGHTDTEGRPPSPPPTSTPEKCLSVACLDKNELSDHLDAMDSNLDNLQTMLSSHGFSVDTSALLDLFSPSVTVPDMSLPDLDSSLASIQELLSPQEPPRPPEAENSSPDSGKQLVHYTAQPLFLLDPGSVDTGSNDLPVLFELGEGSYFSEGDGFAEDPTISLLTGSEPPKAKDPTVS
# Sequence of ELF1 (P32519 whole entry): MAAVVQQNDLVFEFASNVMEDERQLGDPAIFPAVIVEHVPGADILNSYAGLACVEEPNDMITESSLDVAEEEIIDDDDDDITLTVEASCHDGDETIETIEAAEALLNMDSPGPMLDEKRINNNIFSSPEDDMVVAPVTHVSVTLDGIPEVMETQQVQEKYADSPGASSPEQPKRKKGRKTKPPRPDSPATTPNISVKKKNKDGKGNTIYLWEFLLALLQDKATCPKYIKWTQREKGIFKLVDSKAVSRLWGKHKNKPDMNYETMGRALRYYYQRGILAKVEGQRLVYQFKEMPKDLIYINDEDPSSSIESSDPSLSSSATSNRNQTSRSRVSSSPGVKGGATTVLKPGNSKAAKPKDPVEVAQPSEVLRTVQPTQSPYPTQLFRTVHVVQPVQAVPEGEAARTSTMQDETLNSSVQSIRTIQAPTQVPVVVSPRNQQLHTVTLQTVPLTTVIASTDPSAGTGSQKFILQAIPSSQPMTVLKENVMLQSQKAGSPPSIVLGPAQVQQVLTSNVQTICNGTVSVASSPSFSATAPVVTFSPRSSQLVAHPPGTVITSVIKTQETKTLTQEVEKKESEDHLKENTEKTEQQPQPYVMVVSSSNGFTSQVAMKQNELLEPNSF
# Sequence of ETV1 (P50549 whole entry): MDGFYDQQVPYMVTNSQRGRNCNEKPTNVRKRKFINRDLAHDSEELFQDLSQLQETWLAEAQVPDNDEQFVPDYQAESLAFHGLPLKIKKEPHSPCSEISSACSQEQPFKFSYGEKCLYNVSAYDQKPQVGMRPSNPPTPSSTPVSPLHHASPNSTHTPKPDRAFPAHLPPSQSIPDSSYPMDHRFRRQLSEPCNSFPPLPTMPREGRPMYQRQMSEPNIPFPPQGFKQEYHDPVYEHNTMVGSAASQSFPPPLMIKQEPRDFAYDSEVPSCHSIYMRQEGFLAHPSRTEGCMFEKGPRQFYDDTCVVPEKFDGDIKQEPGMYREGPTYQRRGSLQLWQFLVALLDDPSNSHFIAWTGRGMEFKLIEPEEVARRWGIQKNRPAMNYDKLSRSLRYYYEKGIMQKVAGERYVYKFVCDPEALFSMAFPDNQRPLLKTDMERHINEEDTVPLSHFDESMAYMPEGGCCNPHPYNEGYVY
# Sequence of CRX (O43186 whole entry): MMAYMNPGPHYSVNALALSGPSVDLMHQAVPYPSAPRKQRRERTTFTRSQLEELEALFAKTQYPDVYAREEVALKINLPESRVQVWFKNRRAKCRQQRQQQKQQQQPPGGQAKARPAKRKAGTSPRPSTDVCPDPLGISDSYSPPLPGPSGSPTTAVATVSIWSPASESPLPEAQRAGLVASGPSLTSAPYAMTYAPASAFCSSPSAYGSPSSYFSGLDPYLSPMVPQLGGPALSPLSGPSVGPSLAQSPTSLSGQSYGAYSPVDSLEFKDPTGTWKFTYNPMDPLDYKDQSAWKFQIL
sequence,measurement,setting,value
TTGAAT,binding signal,FLI1,"1.11 fold enrichment (6-mer frequency, TF over GST control)"
same,binding signal,ELK1,"1.08 fold enrichment (6-mer frequency, TF over GST control)"
same,binding signal,GABPA,"1.15 fold enrichment (6-mer frequency, TF over GST control)"
same,binding signal,ERG,"1.1 fold enrichment (6-mer frequency, TF over GST control)"
same,binding signal,ELF1,"1.12 fold enrichment (6-mer frequency, TF over GST control)"
same,binding signal,EHF,"1.11 fold enrichment (6-mer frequency, TF over GST control)"
same,binding signal,SPI1,"1.12 fold enrichment (6-mer frequency, TF over GST control)"
same,binding signal,SPIB,"1.03 fold enrichment (6-mer frequency, TF over GST control)"
same,binding signal,ELK3,"1.04 fold enrichment (6-mer frequency, TF over GST control)"
same,binding signal,FEV,"1.03 fold enrichment (6-mer frequency, TF over GST control)"
same,binding signal,ETV5,"1.07 fold enrichment (6-mer frequency, TF over GST control)"
same,binding signal,HSF1,"1.09 fold enrichment (6-mer frequency, TF over GST control)"
same,binding signal,SPIC,"1.16 fold enrichment (6-mer frequency, TF over GST control)"
same,binding signal,ELF4,"1.12 fold enrichment (6-mer frequency, TF over GST control)"
same,binding signal,ELK4,"1.05 fold enrichment (6-mer frequency, TF over GST control)"
same,binding signal,ETV2,"1.04 fold enrichment (6-mer frequency, TF over GST control)"
same,binding signal,ELF3,"1.1 fold enrichment (6-mer frequency, TF over GST control)"
same,binding signal,CRX,"1.17 fold enrichment (6-mer frequency, TF over GST control)"
same,binding signal,ETV1,"1.11 fold enrichment (6-mer frequency, TF over GST control)"
